Source: PubChem BioAssay (NCI)
About 83,000 compounds went through this panel and 20% of them were active in at least one assay; those are over-represented in the sample as a whole.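 Activity criterion: percent growth below 10, measured after cells in 96-well plates were exposed to a single compound concentration for 48 hours.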 A number with no mark means an inactive call. The source made the active and inactive calls.

Assays:
Experiment in all cases: NCI-60 one-dose screen, 48 h (100 = growth as untreated, 0 = no growth, -100 = all killed)
Conditions in all cases: 10 µM unless noted
[1] = test system: HCT-15 colon
[2] = test system: HT29 colon
[3] = test system: SNB-75 CNS
[4] = test system: SNB-19 CNS
[5] = test system: U251 CNS
[6] = test system: PC-3 prostate
[7] = test system: SK-MEL-5 melanoma
[8] = test system: UACC-62 melanoma
[9] = test system: LOX IMVI melanoma
[10] = test system: SK-MEL-28 melanoma
[11] = test system: EKVX NSCLC
[12] = test system: SN12C renal
[13] = test system: UO-31 renal
[14] = test system: TK-10 renal
[15] = test system: ACHN renal
[16] = test system: CAKI-1 renal
[17] = test system: CCRF-CEM leukemia
[18] = test system: MOLT-4 leukemia
[19] = test system: A498 renal

| Compound | growth [1] | growth [2] | growth [3] | growth [4] | growth [5] | growth [6] | growth [7] | growth [8] | growth [9] | growth [10] | growth [11] | growth [12] | growth [13] | growth [14] | growth [15] | growth [16] | growth [17] | growth [18] | growth [19] |
| --- | --- | --- | --- | --- | --- | --- | --- | --- | --- | --- | --- | --- | --- | --- | --- | --- | --- | --- | --- |
| CCOC(=O)C1=C(C)N=C2Sc3cccc(OC)c3N2[C@H]1c1ccccn1 | 104% | 97.3% | 93.7% | 96.8% | 96.4% | 88.3% | 101% | 87.1% | 96.7% | 119% | 85.8% | 93.4% | 75.3% | 117% | 101% | 89.2% | 102% | 96.9% | – |
| C=C1CC[C@@H]2[C@](C)(COC(C)=O)[C@H](OC(C)=O)CC[C@@]2(C)[C@@H]1C/C=C1/C(=O)OC[C@H]1OC(C)=O | -23% (active) | -39.4% (active) | 44.9% | 83% | 54% | 88.5% | 56.2% | 29.7% | -74.4% (active) | 37.8% | 103% | 33.4% | 62.8% | 16.9% | 19.5% | 81.5% | -11.4% (active) | -6.05% (active) | 90.6% |
| CC(C)Nc1cc(-c2c[nH]c(C(=O)N[C@H](CO)c3cccc(Cl)c3)c2)c(Cl)cn1 | 25.1% | 1.57% (active) | 51.8% | 51.3% | 28% | 34.9% | -7.93% (active) | 11.7% | 14% | 5.19% (active) | 38.9% | 52.2% | 18.2% | 16.2% | 31% | 35.3% | 26.1% | 12.6% | – |
| Cc1cccc(Cl)c1NC(=O)c1cnc(Nc2cc(N3CCOCC3)cc(S(C)(=O)=O)c2)s1 | 43.3% | -68% (active) | -50.1% (active) | 40.5% | 50% | 44.3% | 57.9% | 41.3% | -58.4% (active) | 52.6% | 27.7% | 28.6% | 2.76% (active) | -64.6% (active) | – | -27.7% (active) | 72.7% | 24.8% | -13.6% (active) |
| Cc1nc2ccc(-n3ncc(C(=O)c4cc5ccccc5[nH]4)c3N)cc2[nH]1 | 30.9% | 23.1% | 39.9% | 48.2% | 24.4% | 41.1% | 32.8% | 43.5% | 14.8% | 69.7% | 63.9% | 61.2% | 48.9% | 71.3% | 49.8% | – | 43.8% | 25.1% | 8.03% (active) |
| Cc1ccc(-n2nc(C(C)(C)C)cc2NC(=O)NCc2cc(F)ccc2Oc2ccc3c(cnn3CCO)c2)cc1 | 17.5% | 5.67% (active) | 32.7% | 48.1% | 31.3% | 33.5% | -19.5% (active) | 7.75% (active) | 5.06% (active) | 0.876% (active) | 39.7% | 19.5% | -6.07% (active) | 4.78% (active) | 11.7% | – | 20% | 3.32% (active) | -10.8% (active) |
| Nc1c2c(c(O)c3c1=C(CO)C=N3)=NCCS2=O (centres undefined) | 4.65% (active) | -27.4% (active) | -45.3% (active) | -93.6% (active) | -89.8% (active) | 8% (active) | -100% (active) | -56.4% (active) | -93.4% (active) | -17.4% (active) | -43.1% (active) | -33.2% (active) | -66.8% (active) | 117% | -18.8% (active) | – | 4.74% (active) | -33.8% (active) | -45.6% (active) |
| CC(C)(O)CC(=O)NCCn1ccc2ncnc(Nc3ccc(Oc4cccc(C(F)(F)F)c4)c(Cl)c3)c21 | 12.2% | -24.2% (active) | 29.3% | 18.7% | 9.09% (active) | 1.54% (active) | -19.9% (active) | -7.61% (active) | 6.23% (active) | -0.504% (active) | 8.11% (active) | 12.4% | -6.15% (active) | -30.3% (active) | 8.71% (active) | – | 7.97% (active) | 7.32% (active) | -28.7% (active) |
| CN[C@@H]1C[C@H]2O[C@@](C)([C@@H]1OC)n1c3ccccc3c3c4c(c5c6ccccc6n2c5c31)C(=O)N[C@H]4O | -16.8% (active) | -16.7% (active) | -98.9% (active) | -34.4% (active) | -85.3% (active) | 4.43% (active) | -98.9% (active) | -63.1% (active) | -85.5% (active) | -61.3% (active) | -4.21% (active) | -38.7% (active) | -64.4% (active) | -34% (active) | 5.01% (active) | – | 0.26% (active) | 0.831% (active) | – |
| Cc1cc2c(-c3nc4ccccn4c3NC34CC5CC(CC(C5)C3)C4)c(O)c(O)cc2c(O)c1-c1c(C)cc2c(-c3nc4ccccn4c3NC34CC5CC(CC(C5)C3)C4)c(O)c(O)cc2c1O | 20% | 14.1% | 19.6% | 17.1% | 6.36% (active) | 14.7% | -57.7% (active) | 0.552% (active) | 3.37% (active) | 17.3% | 5.97% (active) | 15.9% | -2.25% (active) | 7.59% (active) | 7.04% (active) | – | 16.4% | 8.13% (active) | 10.8% |
| CN1CCN(c2nc(NCCNc3ccnc4cc(Cl)ccc34)c3ccccc3n2)CC1 | 16.1% | 0.651% (active) | 74.7% | 34.8% | 9.01% (active) | 30.4% | -97.5% (active) | -55.1% (active) | -56% (active) | -58.5% (active) | 52.3% | 10.9% | -9.51% (active) | 16.5% | 5.61% (active) | – | 3.19% (active) | 6.2% (active) | 102% |
| COC(=O)CCCNc1c(-c2c(O)c(O)cc3c(O)c(-c4c(C)cc5c(-c6nc7ccccn7c6NCCCC(=O)OC)c(O)c(O)cc5c4O)c(C)cc23)nc2ccccn12 | 76.9% | 48.8% | 19.9% | 21.4% | 14% | 52.7% | 76.2% | 41.4% | 18% | 39.7% | 61.8% | 21.7% | 57.8% | 64.4% | 78.7% | – | 27.4% | 15.7% | – |
| O=C(Nc1ccc(Nc2ncnc3sc4c(c23)CCOC4)cc1)Nc1ccc(Cl)c(C(F)(F)F)c1 | 98.9% | 81.1% | 69.1% | 110% | 99.9% | 60.8% | 98.1% | 93.4% | 99.9% | 95.1% | 105% | 105% | 115% | 109% | – | 107% | 86.7% | 74.4% | 89.5% |
| CO[C@H]1C[C@@H]2CC[C@@H](C)[C@@](O)(O2)C(=O)C(=O)N2CCCC[C@H]2C(=O)O[C@H]([C@H](C)C[C@@H]2CC[C@@H](OCCO)[C@H](OC)C2)CC(=O)[C@H](C)/C=C(\C)[C@@H](O)[C@H](OC)C(=O)[C@H](C)C[C@H](C)\C=C/C=C/C=C/1C | 53.9% | 44.1% | 20.8% | 49.5% | 42.7% | 44.3% | 63.5% | 40.8% | 40.3% | 44% | 54.9% | 54.3% | 16.6% | 63.8% | 48.6% | – | 35% | 33.3% | 25.8% |
| Cc1ccc(NC(=O)c2ccc(CN3CCN(C)CC3)cc2)cc1Nc1nc(-c2cccnc2)cs1 | 16.1% | 6.04% (active) | 64.8% | 46.3% | 6.69% (active) | 35.9% | -0.29% (active) | 58.4% | -27.3% (active) | -10.3% (active) | 48.3% | 74% | 82.9% | 88.3% | 48.3% | – | 11.8% | 5.98% (active) | 64.8% |
